High-throughput results: PubChem, National Center for Advancing Translational Sciences (NCATS)
Sampled rows, rich in hits. Any-hit rate of the full collection: about 7.5%.
Rab9 prom act = qHTS Assay for Rab9 Promoter Activators. 320,000 tested, 2.8% active. Huh7 Rab9 promoter-luciferase reporter, luminescence, 24 h. Potency, µM (doses to about 9.22 µM), hits mostly activators; note: nearly all actives have a fitted effect of over 60% in size
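Luciferase signal after 10 min detection reagent at ambient indicates Rab9 promoter upregulation; stably transfected Huh7 cells were treated 24 h with compound in DMSO at 37 °C, 5% CO2.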
ELG1 genotox = qHTS screen for small molecules that induce genotoxicity in human embryonic kidney (HEK293T) cells expressing luciferase-tagged ELG1 | 330,000 tested, 1.3% active | HEK293T ELG1-luciferase reporter, luminescence, 16 h | Potency, µM (highest dose often 46 µM), usual class: activators; note: nearly all actives have a fitted effect of over 60% in size
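Genotoxic stress is detected as increased luminescence from luciferase-tagged ELG1 in HEK293T cells, measured with ONE-Glo after a 16 hr treatment at 37 °C.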
KinaseGlo FLuc = Counterscreen for Luciferase (Kinase-Glo TM) Inhibition | Luciferin 4-monooxygenase (Photuris pensylvanica), Q27757 | Kinase-Glo luciferase, ATP luminescence, 8 min | Potency, µM (top dose mostly 38.3 µM), hits mostly inhibitors | 200,000 tested, 0.28% active; note: nearly all actives have a fitted effect of over 60% in size
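Compounds were added to a substrate mix at pH 7.2 (50 mM imidazole, 10 uM ATP, within the enzyme's linear range), followed by Kinase-Glo detection reagent; luminescence was measured after 8 minutes at ambient temperature.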
FLuc counter = qHTS profiling assay for firefly luciferase inhibitor/activator using purifed enzyme and Km concentrations of substrates (counterscreen for miR-21 project); Potency, µM (titrated, usually from 57.5 µM), actives largely listed as inhibitors; 360,000 tested, 6.9% active; Luciferin 4-monooxygenase (Photinus pyralis), P08659; purified FLuc, Km substrates, luminescence inhibition; note: nearly all actives have a fitted effect of over 55% in size
Target sequence (P08659 whole entry, looked up): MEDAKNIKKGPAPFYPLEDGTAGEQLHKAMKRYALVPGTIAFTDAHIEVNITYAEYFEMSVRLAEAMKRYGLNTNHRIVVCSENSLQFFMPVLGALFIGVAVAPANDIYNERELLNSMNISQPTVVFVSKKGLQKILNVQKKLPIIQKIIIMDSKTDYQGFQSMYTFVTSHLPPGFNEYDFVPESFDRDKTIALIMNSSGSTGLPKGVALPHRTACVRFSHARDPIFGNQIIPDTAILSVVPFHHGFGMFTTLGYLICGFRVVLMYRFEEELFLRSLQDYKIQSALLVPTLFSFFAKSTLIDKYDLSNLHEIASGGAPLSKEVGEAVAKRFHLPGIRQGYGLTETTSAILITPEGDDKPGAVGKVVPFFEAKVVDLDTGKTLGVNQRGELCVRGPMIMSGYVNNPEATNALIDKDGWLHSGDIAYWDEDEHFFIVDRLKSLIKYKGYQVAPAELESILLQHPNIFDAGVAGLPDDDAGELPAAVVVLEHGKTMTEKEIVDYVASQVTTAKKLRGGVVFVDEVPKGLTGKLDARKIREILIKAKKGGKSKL
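Biochemical qHTS of compounds, final roughly 60 µM downward over six points, against 10 nM purified firefly luciferase using Km concentrations of substrates (10 uM D-luciferin, 10 uM ATP) in Tris acetate pH 7.5 buffer; luminescence output.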
SMN2 splice enh = qHTS Assay for Enhancers of SMN2 Splice Variant Expression; 210,000 tested, 2.8% active; AID 1458, 2008; HEK293 SMN2-luciferase splicing reporter, luminescence, 30-36 h; Potency, µM (titrated, usually from 46.1 µM), actives largely listed as activators; note: nearly all actives have a fitted effect of over 55% in size
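qHTS luciferase splicing reporter: luminescence rises when SMN2 exon 7 is included in transfected HEK293 cells. Compound exposure lasted 30-36 h at 37C, with 4.5 mM final sodium butyrate as control, followed by a ONE-Glo read.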
NPC1 promoter act = qHTS Assay for NPC1 Promoter Activators; Huh7 NPC1 promoter luciferase reporter, 24 h; Potency, µM (highest dose often 9.22 µM), actives largely listed as activators; 320,000 tested, 2.4% active; note: nearly all actives have a fitted effect of over 60% in size
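Luminescence read-out of NPC1 promoter-driven luciferase in stably transfected Huh7 cells; compounds delivered in DMSO and left 24 h at 37C, 5% CO2, qHTS titration format.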
Numbers stand for hits; . = inactive; ? = inconclusive; / = not tested or not shown; [ ] = dose if it differs, or a comment. Calls come from the whole dose curve; as a rule, active = well fitted curve in the direction sought with a large enough effect; inconclusive = small, poorly fitted or top-dose-only effect, or another doubt; inactive = no such curve, though single readings can be large; an effect the other way counts as inactive or inconclusive.

SMILES | Rab9 prom act | ELG1 genotox | KinaseGlo FLuc | FLuc counter | SMN2 splice enh | NPC1 promoter act
N/C(=N\OC(=O)C1CCCCC1)c1ccc(Cl)cc1 | . | ? | / | 10.7µM | / | .
O=C(/C=C/Nc1ccccc1)c1ccccc1 | 1µM | ? | 7.1µM | 0.34µM | 11µM | 0.56µM
O=C(COc1ccccc1F)NC1CC(=O)N(c2ccc3c(c2)OCCO3)C1 (configuration not stated) | / | / | / | . | / | /
O=C(NCc1cc([N+](=O)[O-])ccc1O)c1cccnc1Sc1ccc(Cl)cc1 | . | 6.51µM | / | ? | / | ?
O=C(COc1ccccc1F)Nc1c(C(=O)Nc2cccc(F)c2)oc2ccccc12 | / | / | / | . | . | /
O=C(c1cc2c(=O)oc3ccccc3c2s1)N1CCOCC1 | . | . | . | 17µM | . | .
CCOc1ccccc1CNC(=O)c1ccc(NC(=O)N2CCSc3ncccc32)cc1 | / | / | / | . | / | /
C/C(=N/NC(=O)c1ccc2c(c1)OCO2)c1cccc([N+](=O)[O-])c1 | 2.24µM | 8.2µM | / | 6.01µM | / | 2µM
CCCCCCCN1CCN=C1Nc1ccccc1 | . | . | / | . | / | .
CCCCCn1c(=O)[nH]c2cc(C(=O)N3CCN(c4cccc(C(F)(F)F)c4)CC3)ccc2c1=O | / | / | / | . | . | /
COCC(C)n1c(C)cc(C(=O)CSc2nnc(-c3ccco3)o2)c1C (configuration not stated) | / | . | / | / | / | /
N/C(Cc1cccs1)=N\OC(=O)COc1ccc(Br)cc1Cl | . | ? | . | 11µM | . | ?
CCOc1ccc(-c2nc(CCl)cs2)cc1OC | . | ? | . | 17µM | . | .
O=C(OCC(=O)N1CCOCC1)c1ccccc1OCc1ccccc1 | . | . | / | 23.9µM | / | .
COc1ccccc1-c1cc(C(=O)NCc2ccc(F)cc2)no1 | . | . | . | ? | . | .
Cc1cccc(NC(=O)N2CCN(C(=O)c3nsc4ccccc34)CC2)c1C | / | / | / | . | / | /
Cc1cc(/C=C(/C#N)c2cccc(F)c2)c(C)n1-c1cccnc1 | ? | 5.2µM | . | 8.5µM | 11µM | ?
C=CCOc1ccc(C2c3c(oc4ccccc4c3=O)C(=O)N2CCCN2CCOCC2)cc1 (configuration not stated) | . | . | . | . | . | .
CCc1cc(C(=O)NNC(=S)NC2CCCCC2)cs1 | 3.5µM | . | / | . | / | 3.5µM
COCc1cc(=O)n2[nH]c(-c3ccco3)cc2n1 | . | . | / | . | / | .
COc1ccccc1N(CN1C(=O)c2ccccc2C1=O)C(=O)c1cccc(C)c1 | . | . | . | . | . | .
COc1cccc(N2CCN(C(=O)c3ccc4ccccc4c3)CC2)c1 | . | . | / | . | / | .
Oc1ccccc1/C=N/NC(=S)NCCc1ccccc1 | . | . | / | 27µM | / | .
Cc1c(C(=O)N(C)C)sc2c1c(=O)n(-c1ccc(Cl)c(Cl)c1)c(=O)n2CC(=O)N1CCCCC1C (configuration not stated) | / | / | / | . | / | /
COc1cccc(-c2nn(C)c3sc(C(=O)NCc4ccc(C)o4)cc23)c1 | . | . | . | . | 16µM | .
SMILES | Rab9 prom act | ELG1 genotox | KinaseGlo FLuc | FLuc counter | SMN2 splice enh | NPC1 promoter act
COc1ccccc1Nc1ccc(Nc2ccccc2OC)nn1 | ? | ? | / | 9.53µM | / | ?
CC(C)(C)c1ccc(OCC(=O)NNC(=S)NC(=O)c2ccco2)c(Br)c1 | . | . | / | 9.5µM | / | .
C=CCn1c(-c2cc(-c3ccc(C)cc3)nc3ccccc23)n[nH]c1=S | . | . | . | 11µM | . | .
CC(C)NC(=O)CCc1nnc(Cc2cccc(C(F)(F)F)c2)o1 | ? | ? | / | 15µM | / | ?
Cc1ccc(C(=O)N/C(=C\c2ccccc2)C(=O)NCCCn2ccnc2)cc1 | . | . | . | . | / | .
CC(=O)N1CCN(c2ccc(NC(=O)c3ccco3)cc2)CC1 | ? | ? | / | 17µM | / | ?
Cc1oc(=O)c(NC(=O)c2ccccc2)cc1C(C)O (configuration not stated) | . | . | . | . | / | .
Cc1cc(C)c2nc(N3CCN(C(=O)c4cccs4)CC3)sc2c1 | . | . | / | ? | / | .
Cc1ccc(NC(=O)Nc2cccc(F)c2)nc1 | ? | ? | / | 6.75µM | / | ?
CCc1nc2oc3ccccc3c(=O)c2c(=O)n1-c1ccc(C)cc1 | . | ? | / | 17µM | / | .
CC(C)(C)n1cnc2cc(NC(=O)c3ccccc3)ccc21 | 1.41µM | 5.17µM | / | 6.01µM | / | 1.41µM
Cc1cc(/C=C2/NC(=O)N(c3ccccc3)C2=O)c(C)n1-c1cccnc1 | 1.58µM | ? | . | 3.38µM | 7.94µM | 2.24µM
Cc1csc(NC(=O)c2ccc(C(=O)Nc3nc(C)cs3)cc2)n1 | . | . | / | . | / | .
Cc1cccc(NC(=O)Cn2nc(N3CCN(c4ccccc4)CC3)ccc2=O)c1C | / | / | / | . | / | /
C/C(=N\NC(=O)c1nn(C)c(C)c1Br)c1cccc(NC(=O)c2ccc(F)cc2)c1 | ? | . | . | 1.9µM | ? | .
Cc1[nH]nc(N=CC2=C(O)CC(C)(C)CC2=O)c1-c1ccc(Cl)cc1 | . | . | . | 17µM | . | .
O=C(C[n+]1ccc(C(=O)NCc2ccccc2)cc1)c1ccc(OC(F)F)cc1 | . | . | / | . | / | .
O=C(c1cc(-c2cccc(Cl)c2)on1)N1CCN(c2ccc(F)cc2)CC1 | . | . | / | . | / | .
CCN(CC)c1ccc(/C=N/N2CCOCC2)c(O)c1 | 3.5µM | ? | . | 13µM | 8.9µM | ?
Cc1ccc(NC(=O)N2CCN(C(=O)c3nsc4ccccc34)CC2)cc1C | / | / | / | . | / | /
O=S(=O)(Cc1ccccc1)c1ccccc1-c1nnc(-c2ccccc2)o1 | . | . | . | . | . | .
COc1cccc(NC(=O)c2csc3c2CCCCC3)c1 | / | / | / | 11µM | 13µM | /
CCCn1nc(NC(=O)c2cccs2)c2cc3cc(OC)ccc3nc21 | . | . | . | 11µM | . | .
CSc1ccccc1NC(=O)C1CC(c2ccccc2Cl)=NO1 (configuration not stated) | . | . | / | ? | / | .
O=C(CSc1ccccc1C(=O)O)c1ccc(Cl)cc1 | 4µM | ? | / | 11µM | / | 4µM
CC1=CC[C@@]2(CO)COC(c3ccccc3O)C1C2 (some centres not stated) | / | / | . | / | . | /
O=C(COC(=O)c1cc2ccccc2oc1=O)Nc1ccc(F)cc1F | 2.51µM | ? | / | 7.57µM | / | 2.24µM
